D1 antagonist: antagonists of human D1 dopamine receptor. P21728. HEK293 TREx D1 cells, calcium flux, dopamine EC80; stronger effect = lower value. activity change, negative = inhibition, % at 10 µM. 360,000 compounds, 3.2% hits; in the data active = activity change below about -30%
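Tetracycline-induced HEK293 T-REx cells with force-coupled D1 receptor were loaded with a no-wash calcium dye. Compound was added after a 10 s baseline and read kinetically for 180 s; EC80 dopamine was then added and calcium flux followed another 180 s.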
D3 antag: D3 dopamine receptor (human) antagonism; D3R cells, DiscoveRx beta-arrestin luminescence, antagonist mode; stronger effect = lower value; max response, negative = inhibition, %; 360,000 compounds, 2.5% hits; in the data active = max response below about -50%; inconclusive = no clear call, values can overlap the other calls
Target sequence (P35462 whole entry, looked up): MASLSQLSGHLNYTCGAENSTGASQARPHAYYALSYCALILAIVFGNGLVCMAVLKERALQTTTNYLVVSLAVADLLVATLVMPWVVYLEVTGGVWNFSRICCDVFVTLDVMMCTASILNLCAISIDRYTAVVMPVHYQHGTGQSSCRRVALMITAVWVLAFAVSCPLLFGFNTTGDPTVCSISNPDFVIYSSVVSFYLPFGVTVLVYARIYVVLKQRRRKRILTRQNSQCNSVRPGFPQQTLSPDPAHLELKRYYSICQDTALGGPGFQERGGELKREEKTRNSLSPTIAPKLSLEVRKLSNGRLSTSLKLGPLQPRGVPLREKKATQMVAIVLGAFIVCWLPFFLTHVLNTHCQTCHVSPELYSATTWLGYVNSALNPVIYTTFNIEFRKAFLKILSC
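Cells plated overnight at 1500 cells/well, then exposed to library compounds with dopamine controls for 90 minutes at 37 degrees C. DiscoveRx reagent added for 30–60 minutes at room temperature; luminescence read, quantitative HTS format.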
DRD3 agonist: activates the human D3 dopamine receptor. P35462. D3R DiscoveRx beta-arrestin cells, luminescence, 90 min. max activation, %. 410,000 compounds, 0.58% hits; in the data active = max activation above about 30%
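Agonist mode: compounds and dopamine controls were applied to plated cells for 90 min at 37 degrees C after an overnight attachment at 1500 cells/well. Luminescent read-out followed 30 - 60 minutes at room temperature with DiscoveRx detection reagent.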
D1 agonist: activates the human D1 dopamine receptor; P21728; HEK293 T-REx D1 cells, calcium flux, agonist mode; activation, % at 2 µM; 360,000 compounds, 1% hits; in the data active = activation above about 30%
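Agonism was scored from calcium flux recorded over 180 s (1 read/s) after pintool compound addition, following a 10-cycle baseline. Cells were inducible force-coupled HEK293 TREx D1, plated overnight at 30 C and loaded with no-wash calcium dye.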
D1 PAM: human D1 dopamine receptor positive modulation; P21728; HEK293 TREx D1 cells, calcium flux, dopamine EC20 potentiation; potentiation, % at 10 µM; 360,000 compounds, 0.036% hits; AID 504651; in the data active = potentiation above about 30%
Of the large screens only hits and unclear results are named; the others gave an inactive call. Most compounds without a hit are left out; they make up all but 6% or so of the library.

O=C(CCC(=O)c1ccc(F)cc1)Nc1cc(Cl)cc(Cl)c1	D1 antagonist -41
COc1ccc(CONS(=O)(=O)c2ccc(NC(C)=O)cc2)cc1Cl	D3 antag -106
COc1cc(C(=O)N2CCN(C/C=C/c3ccccc3)CC2)cc(OC)c1OC	DRD3 agonist 33
COc1cccc(N2CCN(c3ncnc4c3cnn4-c3ccc(C)cc3C)CC2)c1	DRD3 agonist 38.8
Cc1cc(C)c(NC(=O)C2CCN(c3nn4c(=O)cc(C)nc4s3)CC2)c(C)c1	none (no result: D3 antag)
CCCN(C(=O)Cn1ncc2c(=O)oc3ccccc3c21)c1cccc(C)c1	none
COC(=O)C1(C)NC(c2ccc(O)cc2)C2C(=O)N(c3ccc(C)cc3)C(=O)C21 (configuration not stated)	D1 antagonist -42.2
N=C1N=C(N)c2cc3ccccc3cc21	none (no result: D1 antagonist, D3 antag, D1 agonist, D1 PAM)
CCCN(Cc1cc2ccccc2[nH]c1=O)C(=O)c1cccc([N+](=O)[O-])c1	none
CCOC(=O)C1(C(F)(F)F)N=C(c2cccnc2)OC(N2CCOCC2)=N1 (configuration not stated)	D3 antag -59
Cc1ccc(NC(=O)CN2C(=O)CSc3ccc(S(=O)(=O)N4CCCC4)cc32)c(C)c1	none (no result: D3 antag)
CCCC1=NN(C(=O)C(=O)Nc2ccc(Br)cc2)C(O)(C(F)(F)F)C1 (configuration not stated)	D3 antag -56
O=C(COC(=O)Cc1ccccc1F)Nc1ccc(SC(F)F)cc1	D1 antagonist -34.9, D3 antag inconclusive
O=C(Nc1ccccc1)NC1CS(=O)(=O)CC1O (configuration not stated)	D1 antagonist -41.5
Cc1ccc(-n2ncc3c(N4CCN(c5ccc(F)cc5)CC4)ncnc32)cc1	none (no result: D3 antag)
CCOC(=O)c1cccc(NC(=O)C2CCN(S(=O)(=O)c3ccc4c(c3)oc(=O)n4C)CC2)c1	none (no result: D3 antag)
Clc1ccc2nc(Nc3ccccc3Cl)nc(-c3ccccc3)c2c1	none (no result: D3 antag)
CC(C)C(=O)N1C2CCC1CC(O)(c1ccc(F)cc1)C2 (configuration not stated)	D3 antag -67.0
COc1ccccc1CNC(=O)CSCc1cnn(-c2ccccc2)c1-n1cccc1	none
Cc1cc(C)cc(Cn2ncc3c4sc(C)cc4n(C)c3c2=O)c1	none (no result: D3 antag, DRD3 agonist)
O=C(Cn1c(-c2cncs2)nc2ccccc21)NCc1ccccc1	D3 antag -84
CCOC(=O)c1[nH]c(CN2CCN(c3ccc(OC)cc3)CC2)c(C(=O)OCC)c1C	D1 agonist 64.4 (no result: D1 PAM)
CC(C)c1nc(N(C)S(C)(=O)=O)nc(-c2ccc(F)cc2)c1/C=C/C(O)CC(O)CC(=O)O (configuration not stated)	none (no result: D1 antagonist, D3 antag, D1 agonist, D1 PAM)
CCCCn1c(-c2ccccc2C)nc2cc3[nH]c(=O)c(C(C)C)nc3cc21	D3 antag -63.8
CCN(CC)S(=O)(=O)c1ccc2c(c1)N(CC(=O)NCCc1ccc(OC)c(OC)c1)C(=O)CO2	none (no result: D3 antag)
CCC(C)(C)NC(=O)Cn1c(=O)ccc2cc(S(=O)(=O)N3CCC(C)CC3)ccc21	none (no result: D3 antag)
COc1ccc(C)cc1-n1nnnc1SCC(=O)Nc1cc(C)on1	D1 antagonist -51
Cc1ccsc1/C=N/NC(=O)c1ccc2ccccc2c1	D1 antagonist -49, D3 antag inconclusive
COc1ccc(-c2nn3c(-c4ccc(C)cc4)nnc3c3ccccc23)cc1	none (no result: D3 antag)
CC(=O)c1ccc(S(=O)(=O)N2CCN(CCOc3ccc(Br)cc3)CC2)cc1	DRD3 agonist 49
COc1ccc(CNC(=O)c2cnn(-c3ccccc3)c2-n2cccc2)cc1OC	none (no result: D3 antag)
O=c1c(Cl)c(Cl)cnn1Cc1ccccc1Cl	D3 antag inconclusive
COc1ccc([C@]23Cc4cc(OC)c(OC)cc4C(O2)c2c(c4ccccc4oc2=O)O3)cc1	none (no result: D3 antag, DRD3 agonist)
O=c1oc(-c2ccco2)nc2c1cnn2-c1ccccc1	none
COc1ccc(NC(=S)N(Cc2ccc(C)cc2)Cc2ccccn2)cc1	D1 antagonist -31
BrC(=C\c1ccccc1)/C=N/N1CCN(c2ccccn2)CC1	D1 antagonist -32
COc1cccc(-c2cn3c(n2)sc2cc(C(=O)NCCCc4ccccc4)ccc23)c1	D1 antagonist -34 (no result: D3 antag)
CCOC1(OCC)N=C(N)C2(C#N)C(c3cccc(OC)c3OC)C12C#N (configuration not stated)	none
COc1cc(C2C3=C(CC(C)(C)CC3=O)Nc3ccccc3N2C(C)=O)cc(OC)c1OC (configuration not stated)	D1 antagonist -32
Cc1nc2c(c(SCC(=O)Nc3ccccc3C(F)(F)F)n1)CCC2	none (no result: D3 antag)
Cc1cc(NC(=O)C2CC(c3ccc(F)cc3)=NO2)n(-c2ccccc2)n1 (configuration not stated)	D1 antagonist -63.9 (no result: D1 PAM)
Cc1ccccc1CNC(=O)Cn1ncn2nc(-c3cccs3)cc2c1=O	D1 antagonist -36 (no result: D3 antag)
COc1ccc(N2C(=O)N3[C@H](c4cccc(C)c4)[C@@H]4C(=O)N(Cc5ccccc5)C(=O)[C@@H]4[C@]3(Cc3ccccc3)C2=O)cc1	DRD3 agonist 31
COCCOC(=O)c1c(-c2ccccc2)c(-c2ccccc2)nn(C)c1=O	none (no result: D3 antag)
CCc1nc2c(OCC=C(C)C)cccn2c1N(C)C(=O)c1ccc(OC)cc1	D3 antag -60.6 (no result: D1 antagonist, D1 agonist, D1 PAM)
COc1ccc(-c2noc(CNS(=O)(=O)c3ccc(NC(C)=O)cc3)n2)cc1	none
CCc1noc(-c2ccc(N(C)Cc3ccc(OC)cc3)c([N+](=O)[O-])c2)n1	none (no result: D3 antag)
COC(=O)c1ccc(Nc2ncnc3c2cnn3-c2cccc(C)c2)cc1	D1 antagonist -37.9
Cc1cc(=O)n2nc(N3CCCC(C(=O)Nc4ccc(C)c(C)c4)C3)sc2n1 (configuration not stated)	D1 antagonist -59
O=[S+]([O-])(c1ccc2c(c1)OCCO2)N1CCN([S+](=O)([O-])c2c(F)cc(Br)cc2F)CC1	none (no result: D3 antag, DRD3 agonist)
Cc1ccc(-n2ncc(C(=O)NCCc3ccccc3)c2C2CCN(C(=O)OC(C)(C)C)CC2)c(C)c1	none (no result: D3 antag)
C/C=C/c1ccc(OCCCN2C(=O)NC(C)(C)C2=O)c(OC)c1	none
CCCc1nc2sc3ccccc3c(=O)c2c(=O)n1Cc1ccc(OC)cc1	none
CCOc1cccc(/C(O)=C2/C(=O)C(=O)N(CCOC)C2c2ccco2)c1 (configuration not stated)	D3 antag -55
O=C1C(SCCO)=C(SCCO)C(=O)c2ccccc21	D1 antagonist -32, D3 antag -136
COc1ccc(S(=O)(=O)N2CCN(Cc3ccc4c(c3)OCO4)CC2)cc1OC	none (no result: D3 antag)
COc1cc(C(=O)Nc2nonc2-c2ccc(C)c(C)c2)cc(OC)c1OC	none (no result: D3 antag)
CCc1ccc(NC(=O)c2cnc(N3CCN(c4ccccn4)CC3)c3ccccc23)cc1	D1 antagonist -40.3
O=C(c1ccc(COc2ccc(Cl)cc2)cc1)N1CCCCC1	none (no result: D1 PAM)
CCC(C)C(=O)Nc1nc(C)c(-c2csc(Nc3cc(Cl)ccc3OC)n2)s1 (configuration not stated)	DRD3 agonist 48
C[C@H](NCCc1ccc(O)cc1)[C@H](O)c1ccc(O)cc1	none
